This note sets out measurements from PMC7819943, “Rice protein-binding microarrays: a tool to detect cis-acting elements near promoter regions in rice”.

Whole data set: some 68,000 sequences, median “fluorescence intensity (a.u.)” near 9,100, cut for the highest 2% near 16,000. This is one part of a sample in which the highest values are shown more often than they occur.

Sequence of OsWRKY34 (Q0JBA9 entry or part of it): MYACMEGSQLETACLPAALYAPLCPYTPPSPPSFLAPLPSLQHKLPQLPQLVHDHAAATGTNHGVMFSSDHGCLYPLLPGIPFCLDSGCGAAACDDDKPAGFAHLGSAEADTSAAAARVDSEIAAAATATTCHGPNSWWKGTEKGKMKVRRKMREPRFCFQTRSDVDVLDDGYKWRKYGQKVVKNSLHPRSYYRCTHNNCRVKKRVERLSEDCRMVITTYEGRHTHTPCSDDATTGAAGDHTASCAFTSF

The experiment concerns the target OsWRKY34 (Oryza sativa, UniProt Q0JBA9 1-250). Description: protein-binding microarray (RPBM); PBS, 2% BSA, 51.3 ng/ul salmon testes DNA, 50 uM zinc acetate, 200 nM TF, 25 C, 1 h; high values mean tight binding. As to conditions: protein: recombinant; tags: N-terminal polyhistidine and DsRed monomer fusion (pET32a); label: CyDye5-dUTP incorporated in the synthesized complementary strand; 3' TTTTT single-stranded linker to array surface; dsDNA, one strand shown. In short, it runs like this:
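Using Ni–NTA, transcription factors fused N-terminally to polyhistidine and DsRed were purified after expression in E. coli BL21-CodonPlus. These were incubated at 200 nM with a blocked, double-stranded custom Agilent array for 1 h at 25 °C in a buffer containing 50 µM zinc acetate, and the array was washed. The binding signal is per-feature fluorescence intensity (arbitrary units) on an Axon 4000B scanner.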
Take “TTTGCAATATCAGGGGTGTGTTACATATGTATTTCGATTTCGGAGTCACCTAGTGCAG”: the binding signal is 12400 fluorescence intensity (a.u.).

On to “ACCCACCACAACCAGTGATCAGACACCACCTACCGCGCGCCGGAGTCACCTAGTGCAG”, for which the binding signal was 8330 fluorescence intensity (a.u.). For “TGCATCTCGCCTTATCCCCGCGCCGGCGCTAGGCGAATCGCGGAGTCACCTAGTGCAG”, the binding signal was 8340 fluorescence intensity (a.u.). For “TACTCAATGTCTAATGGGGTGTTTGGATGGGACTAATTTTCGGAGTCACCTAGTGCAG” the value was 13000 fluorescence intensity (a.u.). “GATGGTGTGTGTGTGTGGCTGTGTGCACCTAAGAATTTCTCGGAGTCACCTAGTGCAG”: the binding signal was 10400 fluorescence intensity (a.u.).

For the sequence “TTCGTTTTTCTTTTTTTTTTGATGGGGAGGTTGTAAAATGCGGAGTCACCTAGTGCAG”, the binding signal is 13800 fluorescence intensity (a.u.).

For “CGCTTCCTGTTGTGATTATGTAATCTTGTATTCTTGTTGACGGAGTCACCTAGTGCAG”, the binding signal is 11600 fluorescence intensity (a.u.). On to “TAAACTCGTCTTATCCGCATGATTGTTGACTATAGTATGTCGGAGTCACCTAGTGCAG”, for which the binding signal was 9300 fluorescence intensity (a.u.).

As for “GCTTGCTTGGTTGGTTGGTGGAGCTTGGGAGTTGAGGTCACGGAGTCACCTAGTGCAG”, the binding signal was 11500 fluorescence intensity (a.u.). As to “TGGGGTCATGTTTGTACTTTGGCAACTGGTCGACTTCATACGGAGTCACCTAGTGCAG”, the binding signal was 18400 fluorescence intensity (a.u.).

As to “GGTCCATCACTCCAAGGTCAGTGCTTTTTTATTTACTCTACGGAGTCACCTAGTGCAG”, the binding signal was 14600 fluorescence intensity (a.u.). As for “GTAAACTTATTCTTTGGGCGTTGTTATTATTTGGGGCAATCGGAGTCACCTAGTGCAG”, the binding signal is 11400 fluorescence intensity (a.u.). For “GGGGTTTATTATTTTCCCGGGTTAAATTGCCACGTAAGCACGGAGTCACCTAGTGCAG”, the binding signal is 10100 fluorescence intensity (a.u.). For the sequence “CATTGACTTTTTCTCACATATTTGTCCATTCGTCTTATTACGGAGTCACCTAGTGCAG”, the binding signal was 16100 fluorescence intensity (a.u.).

As to “TTCTTAACATGTTCGCATATGAAAATAGACTTATTTTTTACGGAGTCACCTAGTGCAG”, the binding signal was 8130 fluorescence intensity (a.u.). With “AATTGTAAAGTTGACTTTAATGTTTTTTTTATTGTGGTTTCGGAGTCACCTAGTGCAG”, the binding signal was 8740 fluorescence intensity (a.u.). Take “CACCCTCTCCCGTGTTCCACCCCGCCCGCGAATCATATCCCGGAGTCACCTAGTGCAG”: the binding signal is 9340 fluorescence intensity (a.u.). For the sequence “AAATTTTGACTCCTTCAGTTAATGATTTTCGTATACAAATCGGAGTCACCTAGTGCAG”, the binding signal is 8180 fluorescence intensity (a.u.). As for “TTTACATCTAATATTTTTTATTTGGGGTTCAGCGGGCATTCGGAGTCACCTAGTGCAG”, the binding signal is 11100 fluorescence intensity (a.u.). Consider “ACCTAATATTTCCCGTGTTCTCTTCTACGAAAACGTATTTCGGAGTCACCTAGTGCAG”, for which the binding signal is 10500 fluorescence intensity (a.u.). Turning to “GGAATTTCTCAGCTCACACGAGTCACGGACCCACCACCACCGGAGTCACCTAGTGCAG”, the binding signal was 8960 fluorescence intensity (a.u.). As for “CTCTCTTTTCCTTTTCTAATTTTAGATTTTATTTTATTTTCGGAGTCACCTAGTGCAG”, the figure is 8600 fluorescence intensity (a.u.); as for “AGGTTATTTTTTCCTTACCTTTTTTTTTTCTGATACTACTCGGAGTCACCTAGTGCAG”, 9920 fluorescence intensity (a.u.); as for “GCTTCCGCCGCCGCGTCTTCTCGCCCTCGACTCCGCTCTCCGGAGTCACCTAGTGCAG”, 14700 fluorescence intensity (a.u.). Consider “ATTCTAGTAGTAGTTGTTTATCTTTGTTCTGTTGTTTCTTCGGAGTCACCTAGTGCAG”, for which the binding signal was 8520 fluorescence intensity (a.u.). Consider “GGAAGATTACCCTGTTTACCACTCACTGTACGATGATTATCGGAGTCACCTAGTGCAG”, for which the binding signal was 9260 fluorescence intensity (a.u.). As for “GGAATCTGGGAGGTGGGTGGGCCCCACGGCGGAGACTCCGCGGAGTCACCTAGTGCAG”, the figure is 17200 fluorescence intensity (a.u.); as for “TCATCTCCATCTTTTTATTTACACGCACACTTCTCAAACTCGGAGTCACCTAGTGCAG”, 11100 fluorescence intensity (a.u.); as for “GACATATTTTTTTCTCCTCTCTTTTTTCATTTGTTTTTTTCGGAGTCACCTAGTGCAG”, 11600 fluorescence intensity (a.u.). Regarding “ATCTTATGGTGTATTTTTTTTTTCTCCGGTGCAGGTTGGTCGGAGTCACCTAGTGCAG”, the binding signal was 8260 fluorescence intensity (a.u.).

With “GTAGGCTTTTGTTTCGGGTGGGATAATATCTTGGGGAAAGCGGAGTCACCTAGTGCAG”, the binding signal was 20700 fluorescence intensity (a.u.).

For “GGTCTATGTCTCTCTGATTATTTCTTTTACTAATTGTTTGCGGAGTCACCTAGTGCAG”, the binding signal was 9060 fluorescence intensity (a.u.). Take “AAATATTTGACGCCGTTGACTTTTTTAAATATGTTTAACCCGGAGTCACCTAGTGCAG”: the binding signal was 27200 fluorescence intensity (a.u.). Consider “GCTGTGGCGGAGGTGGGGAGGTGGAGGTGGAGGGGAGATGCGGAGTCACCTAGTGCAG”, for which the binding signal is 24600 fluorescence intensity (a.u.). “TTTTTTTCTCTTTCTTTTTTCTTTTCTTCGTTTTCTTTCACGGAGTCACCTAGTGCAG”: the binding signal was 9230 fluorescence intensity (a.u.). Consider “GGGGTGGGGTTGGCGGCGACGCGGGCGAGGCCGAGGAGGACGGAGTCACCTAGTGCAG”, for which the binding signal was 13400 fluorescence intensity (a.u.). Turning to “TAGAAGAGCGCGTTGACACCGTTGACTTTGGATTTTCCGTCGGAGTCACCTAGTGCAG”, the binding signal was 18700 fluorescence intensity (a.u.).

Turning to “AACAATCACCTAGGCTAAATGTTACTTCCTCCGTTTCACACGGAGTCACCTAGTGCAG”, the binding signal was 9190 fluorescence intensity (a.u.). As to “CGGTAGTGCGTTAGGTCTTCTCCAAGTCTCTTGGCTTTTACGGAGTCACCTAGTGCAG”, the binding signal was 11100 fluorescence intensity (a.u.).

As for “GCCCTACTCTACCCCTAGCCCTCCGCGCGGCTGCCGTCGACGGAGTCACCTAGTGCAG”, the binding signal is 8970 fluorescence intensity (a.u.). Consider “AGTAGAGTATTTTTTTTTCTTTTTTGATTGATGGTGATAACGGAGTCACCTAGTGCAG”, for which the binding signal is 8320 fluorescence intensity (a.u.). As for “TCATTCCGATTTGGTGGGGTTTGAGTTTGATTGATTCTTTCGGAGTCACCTAGTGCAG”, the binding signal is 19300 fluorescence intensity (a.u.).
